Measured values as given in PubChem BioAssay AID1159580 (chemical genetic matrix, 2015).
Several values for one entry are separate records, joined by “and”; a condition that tells them apart may be missing. Identical values can stand only once. Hit rate of the full screen: of about 5,500 compounds, about 2,000 (36%) were called active. Not shown: some 18% with an inconclusive outcome. Rule as the data show it: active = normalized growth mostly below about 0.91 (no sharp cut-off); inconclusive = no clear call, values can overlap the other calls; inactive = mostly above about 0.92. This is one part of the list.

Assay: chemical genetic growth profiling, strain panel (AID 1159580);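 also: tested at 20 µM; growth read once vehicle control cultures reached saturation at 30 °C; 1 = growth at the plate median or of vehicle wells; lower values mean less growth of the strain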
Conditions: S. cerevisiae deletion strains, growth OD

Measured: normalized growth

CCn1cc(C(=O)O)c(=O)c2cc(F)c(N3CCNCC3)nc21
inactive: locus YAL013W, strain DEP1, active compounds read low 1.01 | locus YAL021C, strain ccr4, active compounds read low 0.939 | locus YAL026C, strain drs2, active compounds read low 0.985 | locus YAL030W, strain snc1, active compounds read low 0.982 | locus YBL061C, strain skt5, active compounds read low 0.991 | locus YBR009C, strain hhf1, active compounds read low 0.992 | locus YBR021W, strain FUR4, active compounds read low 1.01 | locus YBR023C, strain chs3, active compounds read low 0.983 | locus YBR171W, strain sec66, active compounds read low 0.984 | locus YBR229C, strain ROT2, active compounds read low 1.01 | locus YBR231C, strain swc5, active compounds read low 0.998 | locus YBR279W, strain paf1, active compounds read low 0.982 | locus YCL011C, strain gbp2, active compounds read low 0.987 | locus YCL016C, strain dcc1, active compounds read low 0.986 | locus YCL029C, strain bik1, active compounds read low 1 | locus YCL061C, strain MRC1, active compounds read low 0.987 | locus YCL069W, strain vba3, active compounds read low 0.97 | locus YCR088W, strain abp1, active compounds read low 0.982 | locus YDL005C, strain med2, active compounds read low 0.978 | locus YDL035C, strain GPR1, active compounds read low 1.02 | locus YDL040C, strain nat1, active compounds read low 0.983 | locus YDL074C, strain BRE1, active compounds read low 1 | locus YDL101C, strain DUN1, active compounds read low 1.01 | locus YDL134C, strain PPH21, active compounds read low 1.03 | locus YDL185W, strain tfp1, active compounds read low 1.03 | locus YDL192W, strain arf1, active compounds read low 1.02 | locus YDR001C, strain nth1, active compounds read low 0.978 | locus YDR069C, strain doa4, active compounds read low 0.982 | locus YDR101C, strain arx1, active compounds read low 1 | locus YDR137W, strain rgp1, active compounds read low 0.939 | locus YDR159W, strain sac3, active compounds read low 0.962 | locus YDR162C, strain NBP2, active compounds read low 1.02 | locus YDR195W, strain ref2 0.97 | locus YDR297W, strain sur2, active compounds read low 0.971 | locus YDR318W, strain mcm21, active compounds read low 1.02 | locus YDR334W, strain swr1, active compounds read low 0.974 | locus YDR335W, strain msn5, active compounds read low 0.979 | locus YDR388W, active compounds read low 1.01 | locus YDR392W, strain spt3, active compounds read low 0.946 | locus YDR502C, strain sam2, active compounds read low 1.01 | locus YEL003W, strain gim4, active compounds read low 0.985 | locus YEL037C, strain rad23, active compounds read low 0.975 | locus YEL061C, strain CIN8 (second series), active compounds read low 0.979 | locus YEL061C, strain CIN8, active compounds read low 1.01 | locus YER015W, strain faa2, active compounds read low 0.982 | locus YER016W, strain bim1, active compounds read low 0.984 | locus YER110C, active compounds read low 1.02 | locus YER111C, strain swi4, active compounds read low 0.985 | locus YER155C, strain BEM2 (second series), active compounds read low 0.956 | locus YER155C, strain BEM2, active compounds read low 1.01 | locus YER167W, strain BCK2, active compounds read low 1.03 | locus YFR010W, strain ubp6, active compounds read low 0.984 | locus YGL078C, strain dbp3, active compounds read low 1.01 | locus YGL086W, strain mad1, active compounds read low 1.01 | locus YGL167C, strain pmr1, active compounds read low 0.976 | locus YGL173C, strain kem1, active compounds read low 0.98 | locus YGL227W, strain vid30, active compounds read low 0.987 | locus YGL240W, strain doc1, active compounds read low 0.975 | locus YGL248W, strain PDE1, active compounds read low 1.01 | locus YGL253W, strain hxk2, active compounds read low 0.994 | locus YGR135W, strain pre9, active compounds read low 1.03 | locus YGR252W, strain gcn5, active compounds read low 1.01 | locus YHR013C, strain ard1, active compounds read low 0.966 | locus YHR027C, strain rpn1, active compounds read low 0.994 | locus YHR030C, strain SLT2, active compounds read low 1.01 | locus YHR079C, strain IRE1 (second series), active compounds read low 1.01 | locus YHR079C, strain IRE1, active compounds read low 1.03 | locus YHR094C, strain hxt1, active compounds read low 1.02 | locus YHR129C, strain ARP1, active compounds read low 1.01 | locus YHR142W, strain chs7, active compounds read low 0.984 | locus YHR200W, strain rpn10, active compounds read low 1.01 | locus YIL066C, strain RNR3, active compounds read low 1.02 | locus YIL073C, strain SPO22, active compounds read low 1.08 | locus YIL125W, strain kgd1, active compounds read low 1.01 | locus YIR030C, strain dcg1, active compounds read low 1.01 | locus YJL092W, strain hpr5, active compounds read low 0.991 | locus YJL095W, strain BCK1 (second series), active compounds read low 0.985 | locus YJL095W, strain BCK1, active compounds read low 1 and 1.04 | locus YJL115W, strain asf1, active compounds read low 0.963 | locus YJL129C, strain trk1, active compounds read low 0.943 | locus YJL134W, strain LCB3, active compounds read low 1 | locus YJL154C, strain vps35, active compounds read low 0.961 | locus YJL164C, strain tpk1, active compounds read low 0.992 | locus YJL166W, strain qcr8, active compounds read low 0.981 | locus YJL168C, strain set2, active compounds read low 1.01 | locus YJL187C, strain SWE1 (second series), active compounds read low 1 | locus YJL187C, strain SWE1, active compounds read low 0.981 | locus YJR043C, strain POL32, active compounds read low 0.992
